Results taken from the supplement of paper PMC11732987, “Enantioselective OTUD7B fragment discovery through chemoproteomics screening and high-throughput optimisation” (Communications Chemistry, 2025).

Columns and labels:
Assay in all cases: log2 ratio of Biotin-Ahx-Ub-VS probe labelling (fragment/DMSO); higher = less target engagement (more negative = stronger competition), active = hit call of the paper (q ≤ 0.05, log2 ratio ≤ -1)
Settings in all cases: compound concentration: 200 uM; treatment time: 3 h
USP16 = USP16 (UniProt Q9Y5T5)
In short: (§1)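 Using Biotin-Ahx-Ub-VS at 0.5 µM final for 1 h, DUBs were labelled in HEK293T lysate (495 µg per sample) that had first been treated in triplicate with fragment at 200 µM or vehicle for 3 h. NeutrAvidin enrichment, LysC and trypsin digestion and diaPASEF LC-MS/MS followed. Spectronaut label-free quantities were global-median-normalised. Values are average log2 fragment/vehicle ratios by unpaired t-test, using proteins with ≥2 unique peptides.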

USP19 = target: T1, USP19 (UniProt O94966)
T1 sequence (whole entry): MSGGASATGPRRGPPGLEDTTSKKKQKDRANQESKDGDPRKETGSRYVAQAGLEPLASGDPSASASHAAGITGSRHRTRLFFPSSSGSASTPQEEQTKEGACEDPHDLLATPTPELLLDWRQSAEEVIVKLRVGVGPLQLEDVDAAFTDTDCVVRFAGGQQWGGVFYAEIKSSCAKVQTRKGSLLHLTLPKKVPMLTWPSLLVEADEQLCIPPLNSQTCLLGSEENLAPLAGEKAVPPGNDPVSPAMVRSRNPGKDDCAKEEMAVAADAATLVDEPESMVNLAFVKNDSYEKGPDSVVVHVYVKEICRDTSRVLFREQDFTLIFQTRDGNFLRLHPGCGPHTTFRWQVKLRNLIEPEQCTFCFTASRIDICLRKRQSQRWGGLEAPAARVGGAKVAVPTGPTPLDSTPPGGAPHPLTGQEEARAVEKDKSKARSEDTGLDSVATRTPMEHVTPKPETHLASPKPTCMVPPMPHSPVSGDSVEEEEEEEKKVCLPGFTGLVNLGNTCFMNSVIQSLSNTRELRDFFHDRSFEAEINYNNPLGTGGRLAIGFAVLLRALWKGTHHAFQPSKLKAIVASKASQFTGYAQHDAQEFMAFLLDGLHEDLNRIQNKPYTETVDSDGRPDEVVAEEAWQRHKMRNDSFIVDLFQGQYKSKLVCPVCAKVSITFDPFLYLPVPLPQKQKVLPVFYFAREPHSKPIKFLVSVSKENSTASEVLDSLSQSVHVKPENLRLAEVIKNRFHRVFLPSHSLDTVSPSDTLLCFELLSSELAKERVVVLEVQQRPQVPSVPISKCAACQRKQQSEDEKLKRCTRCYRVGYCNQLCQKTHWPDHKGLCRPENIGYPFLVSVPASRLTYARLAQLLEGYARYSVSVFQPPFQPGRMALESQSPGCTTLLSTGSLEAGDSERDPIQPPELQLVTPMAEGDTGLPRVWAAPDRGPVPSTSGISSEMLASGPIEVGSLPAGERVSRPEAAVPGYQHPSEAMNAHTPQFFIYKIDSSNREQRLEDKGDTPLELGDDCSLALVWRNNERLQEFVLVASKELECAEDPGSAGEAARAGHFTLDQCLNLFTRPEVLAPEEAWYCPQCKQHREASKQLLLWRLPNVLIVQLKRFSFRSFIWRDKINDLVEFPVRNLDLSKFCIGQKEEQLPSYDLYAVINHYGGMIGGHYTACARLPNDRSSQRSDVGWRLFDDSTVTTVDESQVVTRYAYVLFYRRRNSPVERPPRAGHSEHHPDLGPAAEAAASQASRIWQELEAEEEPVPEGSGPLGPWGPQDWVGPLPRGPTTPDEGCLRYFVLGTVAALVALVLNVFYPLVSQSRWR
In short: as §1

USP24 = USP24 (UniProt Q9UPU5)
In short: as §1

USP25 = target: T2, USP25 (UniProt Q9UHP3)
T2 sequence (whole entry): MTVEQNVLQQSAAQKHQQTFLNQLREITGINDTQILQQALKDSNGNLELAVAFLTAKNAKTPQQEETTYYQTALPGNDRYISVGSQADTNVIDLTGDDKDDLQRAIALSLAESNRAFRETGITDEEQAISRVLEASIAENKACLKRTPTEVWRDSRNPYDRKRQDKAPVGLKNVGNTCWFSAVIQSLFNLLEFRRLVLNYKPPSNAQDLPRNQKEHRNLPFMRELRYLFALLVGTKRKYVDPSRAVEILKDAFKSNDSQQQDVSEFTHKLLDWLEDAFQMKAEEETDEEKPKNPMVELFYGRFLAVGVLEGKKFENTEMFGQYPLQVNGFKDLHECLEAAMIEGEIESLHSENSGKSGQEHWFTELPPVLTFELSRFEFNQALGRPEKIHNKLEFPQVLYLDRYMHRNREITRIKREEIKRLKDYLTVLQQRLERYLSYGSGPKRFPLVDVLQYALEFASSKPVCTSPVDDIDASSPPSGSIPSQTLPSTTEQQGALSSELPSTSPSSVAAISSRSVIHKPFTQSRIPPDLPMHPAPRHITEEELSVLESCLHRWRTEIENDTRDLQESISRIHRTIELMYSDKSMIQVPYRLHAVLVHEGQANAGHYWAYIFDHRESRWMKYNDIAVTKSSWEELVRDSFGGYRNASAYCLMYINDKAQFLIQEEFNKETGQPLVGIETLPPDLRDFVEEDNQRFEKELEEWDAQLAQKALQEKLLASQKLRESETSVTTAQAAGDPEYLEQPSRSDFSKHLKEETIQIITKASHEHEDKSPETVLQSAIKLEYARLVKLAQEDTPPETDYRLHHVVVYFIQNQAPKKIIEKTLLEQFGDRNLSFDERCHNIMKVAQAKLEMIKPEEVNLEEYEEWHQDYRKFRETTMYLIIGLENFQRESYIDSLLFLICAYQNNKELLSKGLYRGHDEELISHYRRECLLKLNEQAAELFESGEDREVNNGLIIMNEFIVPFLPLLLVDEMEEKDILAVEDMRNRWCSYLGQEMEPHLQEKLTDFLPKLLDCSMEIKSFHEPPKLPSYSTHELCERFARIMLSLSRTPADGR
In short: as §1

USP28 = target: T3, USP28 (UniProt Q96RU2)
T3 sequence (whole entry): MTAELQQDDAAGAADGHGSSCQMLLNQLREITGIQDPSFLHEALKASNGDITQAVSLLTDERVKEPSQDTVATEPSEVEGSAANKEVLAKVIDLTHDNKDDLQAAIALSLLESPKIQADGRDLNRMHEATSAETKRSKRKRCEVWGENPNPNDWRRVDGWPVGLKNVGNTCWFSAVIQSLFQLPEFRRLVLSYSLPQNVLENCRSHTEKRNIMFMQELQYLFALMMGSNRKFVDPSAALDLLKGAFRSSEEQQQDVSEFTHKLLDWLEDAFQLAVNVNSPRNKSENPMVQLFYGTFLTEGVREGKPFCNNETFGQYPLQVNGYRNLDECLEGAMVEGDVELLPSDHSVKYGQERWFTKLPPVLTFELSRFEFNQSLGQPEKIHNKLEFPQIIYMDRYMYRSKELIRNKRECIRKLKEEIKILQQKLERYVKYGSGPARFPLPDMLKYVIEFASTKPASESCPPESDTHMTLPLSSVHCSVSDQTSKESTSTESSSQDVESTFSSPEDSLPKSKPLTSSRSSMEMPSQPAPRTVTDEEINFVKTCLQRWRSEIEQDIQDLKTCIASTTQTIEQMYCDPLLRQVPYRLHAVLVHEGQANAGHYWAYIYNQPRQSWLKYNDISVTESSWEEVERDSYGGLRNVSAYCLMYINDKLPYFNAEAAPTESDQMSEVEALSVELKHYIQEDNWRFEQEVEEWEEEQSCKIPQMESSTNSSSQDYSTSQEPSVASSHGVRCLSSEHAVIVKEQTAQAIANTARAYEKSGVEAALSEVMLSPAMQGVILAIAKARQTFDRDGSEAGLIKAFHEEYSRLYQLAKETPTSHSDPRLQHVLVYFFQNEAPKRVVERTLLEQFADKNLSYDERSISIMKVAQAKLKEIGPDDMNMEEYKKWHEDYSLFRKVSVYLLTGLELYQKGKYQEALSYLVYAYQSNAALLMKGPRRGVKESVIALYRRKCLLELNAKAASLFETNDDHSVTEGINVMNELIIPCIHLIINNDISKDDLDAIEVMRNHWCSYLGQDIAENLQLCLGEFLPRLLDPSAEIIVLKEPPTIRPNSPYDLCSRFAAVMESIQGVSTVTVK
In short: as §1

Measured: log2 ratio of Biotin-Ahx-Ub-VS probe labelling

USP16, sequence (Q9Y5T5 whole entry, looked up, the tested form may be a part): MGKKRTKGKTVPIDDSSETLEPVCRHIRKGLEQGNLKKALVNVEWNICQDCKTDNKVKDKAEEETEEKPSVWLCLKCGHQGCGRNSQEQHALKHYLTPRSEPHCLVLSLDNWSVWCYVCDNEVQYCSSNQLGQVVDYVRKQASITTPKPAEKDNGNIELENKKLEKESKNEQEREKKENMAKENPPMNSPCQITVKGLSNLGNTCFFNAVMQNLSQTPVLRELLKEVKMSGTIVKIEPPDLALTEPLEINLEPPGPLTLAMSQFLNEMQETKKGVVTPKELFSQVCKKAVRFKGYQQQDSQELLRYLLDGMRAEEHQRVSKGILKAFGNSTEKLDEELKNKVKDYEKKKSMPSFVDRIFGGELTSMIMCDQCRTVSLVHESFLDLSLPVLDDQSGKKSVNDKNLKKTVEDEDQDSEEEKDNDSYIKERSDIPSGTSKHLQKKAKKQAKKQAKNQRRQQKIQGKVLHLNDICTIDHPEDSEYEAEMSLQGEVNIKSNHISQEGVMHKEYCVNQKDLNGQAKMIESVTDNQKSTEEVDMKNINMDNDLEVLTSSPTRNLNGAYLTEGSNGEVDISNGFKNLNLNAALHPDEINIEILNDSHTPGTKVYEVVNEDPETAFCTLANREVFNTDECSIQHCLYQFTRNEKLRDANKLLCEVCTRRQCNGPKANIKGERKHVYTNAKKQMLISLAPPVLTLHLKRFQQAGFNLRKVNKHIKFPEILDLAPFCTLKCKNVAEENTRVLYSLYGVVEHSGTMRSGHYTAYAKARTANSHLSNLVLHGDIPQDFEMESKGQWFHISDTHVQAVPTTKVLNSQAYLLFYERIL
USP24, sequence (Q9UPU5 whole entry): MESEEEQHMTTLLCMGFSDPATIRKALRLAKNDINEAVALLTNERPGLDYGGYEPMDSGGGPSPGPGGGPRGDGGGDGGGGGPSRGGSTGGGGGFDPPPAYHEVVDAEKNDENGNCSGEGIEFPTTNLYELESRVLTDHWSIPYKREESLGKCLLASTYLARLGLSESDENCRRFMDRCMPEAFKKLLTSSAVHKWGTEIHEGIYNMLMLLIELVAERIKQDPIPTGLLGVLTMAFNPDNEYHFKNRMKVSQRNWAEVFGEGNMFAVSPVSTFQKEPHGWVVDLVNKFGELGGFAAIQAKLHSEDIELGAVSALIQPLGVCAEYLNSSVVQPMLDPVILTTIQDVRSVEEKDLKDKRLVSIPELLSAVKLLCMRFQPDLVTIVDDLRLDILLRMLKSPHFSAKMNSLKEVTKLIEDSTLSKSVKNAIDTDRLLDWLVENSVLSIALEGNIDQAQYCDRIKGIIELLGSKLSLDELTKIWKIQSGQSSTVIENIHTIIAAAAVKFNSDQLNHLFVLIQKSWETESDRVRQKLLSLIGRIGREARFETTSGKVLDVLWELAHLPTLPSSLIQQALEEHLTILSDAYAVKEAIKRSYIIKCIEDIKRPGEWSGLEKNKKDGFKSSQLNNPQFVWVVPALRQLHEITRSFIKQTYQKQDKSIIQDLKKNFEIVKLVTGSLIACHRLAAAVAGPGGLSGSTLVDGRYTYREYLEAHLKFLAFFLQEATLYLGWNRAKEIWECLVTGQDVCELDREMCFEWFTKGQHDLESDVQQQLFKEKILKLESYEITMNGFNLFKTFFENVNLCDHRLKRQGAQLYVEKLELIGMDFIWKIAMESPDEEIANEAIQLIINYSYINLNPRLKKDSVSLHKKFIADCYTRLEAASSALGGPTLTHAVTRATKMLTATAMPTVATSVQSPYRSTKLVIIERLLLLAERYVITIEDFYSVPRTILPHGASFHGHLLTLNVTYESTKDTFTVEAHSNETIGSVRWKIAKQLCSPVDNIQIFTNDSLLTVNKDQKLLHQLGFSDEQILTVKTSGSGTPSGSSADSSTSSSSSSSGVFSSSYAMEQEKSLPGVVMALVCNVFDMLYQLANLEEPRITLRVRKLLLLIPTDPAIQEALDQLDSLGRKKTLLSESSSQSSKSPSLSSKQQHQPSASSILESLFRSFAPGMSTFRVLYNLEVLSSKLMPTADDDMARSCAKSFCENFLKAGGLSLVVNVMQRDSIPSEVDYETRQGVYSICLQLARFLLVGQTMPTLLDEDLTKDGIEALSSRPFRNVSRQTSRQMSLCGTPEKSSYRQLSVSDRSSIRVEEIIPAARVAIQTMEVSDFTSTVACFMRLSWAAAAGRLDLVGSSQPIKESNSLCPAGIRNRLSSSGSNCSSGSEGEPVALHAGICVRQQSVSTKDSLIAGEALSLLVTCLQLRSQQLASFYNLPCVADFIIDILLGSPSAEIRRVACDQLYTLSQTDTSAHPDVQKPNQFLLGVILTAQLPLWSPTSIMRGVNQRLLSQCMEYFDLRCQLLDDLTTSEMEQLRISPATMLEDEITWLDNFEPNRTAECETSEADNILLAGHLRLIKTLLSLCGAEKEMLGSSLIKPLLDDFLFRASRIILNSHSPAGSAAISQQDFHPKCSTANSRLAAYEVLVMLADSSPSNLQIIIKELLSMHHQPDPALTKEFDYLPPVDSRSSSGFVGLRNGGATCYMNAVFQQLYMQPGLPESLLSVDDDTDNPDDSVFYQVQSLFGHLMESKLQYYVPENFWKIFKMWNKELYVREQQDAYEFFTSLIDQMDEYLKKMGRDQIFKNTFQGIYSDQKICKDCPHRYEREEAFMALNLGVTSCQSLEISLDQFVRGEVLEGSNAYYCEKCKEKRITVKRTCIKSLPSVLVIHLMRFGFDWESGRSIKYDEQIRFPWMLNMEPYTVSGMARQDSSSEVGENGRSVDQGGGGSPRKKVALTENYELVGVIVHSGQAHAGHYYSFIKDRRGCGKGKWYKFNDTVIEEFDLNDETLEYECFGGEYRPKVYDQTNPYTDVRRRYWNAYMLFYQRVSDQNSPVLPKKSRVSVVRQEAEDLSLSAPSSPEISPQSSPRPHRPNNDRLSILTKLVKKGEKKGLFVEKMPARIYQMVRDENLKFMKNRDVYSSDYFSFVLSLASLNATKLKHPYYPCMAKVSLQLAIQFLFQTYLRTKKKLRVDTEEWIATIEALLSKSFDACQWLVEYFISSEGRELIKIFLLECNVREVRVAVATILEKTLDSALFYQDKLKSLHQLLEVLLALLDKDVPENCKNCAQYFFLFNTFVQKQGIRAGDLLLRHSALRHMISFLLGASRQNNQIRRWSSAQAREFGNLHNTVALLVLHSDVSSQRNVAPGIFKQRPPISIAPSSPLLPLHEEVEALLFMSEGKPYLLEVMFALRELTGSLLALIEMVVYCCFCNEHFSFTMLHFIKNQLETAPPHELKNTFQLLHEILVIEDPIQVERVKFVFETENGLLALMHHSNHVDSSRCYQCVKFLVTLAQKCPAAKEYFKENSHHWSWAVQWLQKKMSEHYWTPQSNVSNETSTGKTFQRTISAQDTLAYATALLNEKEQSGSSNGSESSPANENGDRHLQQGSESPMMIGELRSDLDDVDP

Cl.Cn1nccc1C(NC(=O)CCl)c1ccccc1 (stereo not given)
inactive: USP16 -0.0928 | USP19 -0.0802 | USP24 -0.00471 | USP25 -0.455 | USP28 -0.472
